The campaign covered roughly 330,000 compounds. About 1,900 (0.58%) were called active. Another 4% or so got no clear call; they are omitted. Not all results are given here. Potency and affinity values are given separately. A number with no mark means an inactive call. No stated cut-off is given here; in the data, inconclusive means inhibition above about 70% without an active follow-up result; inactive means below that.

Inhibition data for 89 molecules are collected here from PubChem BioAssay AID449762 (Southern Research Specialized Biocontainment Screening …, 2010).

The test can be described thus: M. tuberculosis growth inhibition, HTS (AID 449762).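 Further: bacterial growth assessed after seven days of incubation.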 Particulars: M. tuberculosis H37Rv growth inhibition, 7H9 media; at 25 µM; active compounds read high.
`C[C@H](CO)N1C[C@H](C)[C@@H](CN(C)Cc2ccncc2)Oc2c(cccc2N(C)C)C1=O`: the inhibition is 2.32%.

`COc1ccc(Cl)cc1NC(=O)CN(C)C(=O)Cn1c(=O)oc2ccccc21`: the inhibition is 1.38%.

For `O=C(c1cc(COc2c(F)cccc2F)on1)N1CCN(C2CCCCC2)CC1`, the inhibition is 10.1%.

As for `COc1ccc(-c2onc3ccc(C(=O)/C=C/N(C)C)cc23)cc1`, the inhibition was 6.78%.

In the case of `O=c1oc2ccccc2c(Nc2ccc(O)cc2)c1[N+](=O)[O-]`, the inhibition is -6.31%.

`O=c1oc2ccccc2c(Nc2cccc3ccccc23)c1[N+](=O)[O-]`: the inhibition is 20.4%.

On to `CCn1c(SCC(=O)Nc2ccc3c(c2)OCCO3)nnc1C1CC1`, for which the inhibition was -3.26%.

Take `CCC(=O)Nc1nc(-c2ccc3c(c2)CC(C)N3S(C)(=O)=O)cs1` (centres undefined): the inhibition was 58.2%.

Regarding `CC1Cc2cc(-c3csc(NC(=O)Cc4ccccc4)n3)ccc2N1S(C)(=O)=O` (centres undefined), the inhibition is 54.4%.

Regarding `Cc1ccc(CCNC(=O)C2CCN(S(=O)(=O)c3ccc4c(c3)oc(=O)n4C)CC2)cc1`, the inhibition is -5.23%.

As for `Cc1cc(C)c(C(N)=O)c(SCC(=O)c2cc(C)c(C)cc2C)n1`, the inhibition is 5.89%.

Take `Cc1ccc(C(=O)CSc2nc(C)cc(C)c2C(N)=O)cc1`: the inhibition was 69%.

For `CN(C)c1oc(-c2ccc(Cl)cc2)nc1S(=O)(=O)c1ccccc1`, the inhibition was 3.09%.

Consider `COc1ccc(CS(=O)(=O)CC(C)(O)c2ccc(Cl)cc2)cc1` (centres undefined), for which the inhibition is 8.74%.

For the molecule `Cc1cc(C)n(-c2ccc(C(=O)OCC(=O)Nc3cc(S(C)(=O)=O)ccc3Cl)cc2)n1`, the inhibition is 9.43%.

As for `CC(/C=N\NC(=O)c1cc(C)oc1C)=C\c1ccccc1`, the inhibition is 5.28%.

Consider `Cc1cc(C(=O)N/N=C/C(Cl)=C/c2ccccc2)c(C)o1`, for which the inhibition was 2.89%.

For `COC(=O)c1cc(NC(=O)c2ccc(-c3ccccc3)cc2)ccc1Cl`, the inhibition is -0.43%.

On to `O=C(CSc1ncn[nH]1)NCc1ccc(Cl)cc1`, for which the inhibition is 23.7%.

As to `CC(C)c1ccc(C(=O)CSc2ncn[nH]2)cc1`, the inhibition is -3.26%.

On to `Cc1ccc2c(c1)Oc1ccc([N+](=O)[O-])cc1C(=O)N2`, for which the inhibition is 3.53%.

As for `Cc1ccc2c(c1)Oc1ccc(NC(=O)CCCl)cc1C(=O)N2`, the inhibition is 11.1%.

`Cc1ccc(Cn2c(N)c(S(=O)(=O)c3cccs3)c3nc4ccccc4nc32)cc1`: the inhibition was -12%.

With `COc1ccc(C(CNC(=O)COc2ccc(-c3ccccc3)cc2)N2CCOCC2)cc1` (centres undefined), the inhibition was -6.25%.

As to `N/C(=N\[N+](=O)[O-])N1CCN(C(=O)c2ccccc2)CC1`, the inhibition was -7.03%.

As for `Cc1ccc(S(=O)(=O)Nc2cccc3ncccc23)cc1`, the inhibition was 0.6%.

Take `Cc1ccc(S(=O)(=O)Nc2ccnc3ccccc23)cc1`: the inhibition is -5.18%.

As to `O=S(=O)(c1ccc(=S)[nH]c1)N1CCCC1`, the inhibition is -0.36%.

In the case of `CC(CCc1ccccc1)NC(=O)CCNC(=O)c1ccccc1Cl` (centres undefined), the inhibition is 0.74%.

On to `O=C(CCSCc1ccccc1F)NCc1cccnc1`, for which the inhibition is 12.2%.

Regarding `O=C(Nc1nc2c(s1)CCCC2)c1cc(-c2ccccc2)nc2ccccc12`, the inhibition was 65.5%.

For `O=C(Nc1nc2c(s1)CCCC2)c1cc(-c2ccncc2)nc2ccccc12`, the inhibition was -5.59%.

Take `COc1ccc(-c2ccc3oc(-c4ccc(OC)cc4)c(C#CC4(O)CCCCC4)c3c2)cc1`: the inhibition was 61.2%.

Regarding `COc1ccc(-c2oc3ccc(-c4ccc(OC)nc4)cc3c2-c2ccc(OC)cc2)cc1`, the inhibition was 3.96%.

Turning to `CCC(C)(C)NC(=O)C(c1cccs1)N(C(=O)c1ccn[nH]1)c1cccc(OC)c1` (centres undefined), the inhibition was -8.05%.

Turning to `Cc1nn(-c2cc(N3CCCC3)ccc2[N+](=O)[O-])c(=O)c2ccccc12`, the inhibition was -3.75%.

In the case of `CN1CCN(c2ccc([N+](=O)[O-])c(-n3nc(-c4ccccc4)c4ccccc4c3=O)c2)CC1`, the inhibition was 38.4%.

Consider `COc1cc(C=O)ccc1OCC(=O)N1CCOCC1`, for which the inhibition is -0.06%.

`CCC1(CC)Cc2ccccc2-c2nc(CN3CCOCC3)[nH]c(=O)c21`: the inhibition was 51.6%.

Consider `CCc1nc2c(c(=O)[nH]1)C(CC)(CC)Cc1ccccc1-2`, for which the inhibition was 5.03%.

As for `O=C(Nc1cccc(S(=O)(=O)N2CCCC2)c1)c1cc(=O)[nH]c2ccccc12`, the inhibition is -4.61%.

`Cc1nc2ccc(NC(=O)c3ccccc3)cc2s1`: the inhibition was 3.89%.

`Cc1nc2ccc(Oc3ccccc3)cc2s1`: the inhibition was 7.08%.

For `Cn1c(=O)n(C)c2cc(NC(=O)c3cc4ccccc4o3)ccc21`, the inhibition is 6.91%.

On to `COc1ccc(-n2cc(CNCCc3nc(C)cc(C)n3)c(-c3ccccc3Cl)n2)cc1`, for which the inhibition is 68.4%.

On to `COc1ccc(-n2cc(CNCCCn3ccnc3)c(-c3ccccc3Cl)n2)cc1`, for which the inhibition was 13.2%.

Regarding `COc1ccc(OCCN2C(=O)c3ccccc3C2=O)c([N+](=O)[O-])c1`, the inhibition is -4.41%.

For `COc1cc2[nH]c(C(=O)NCCc3ccccc3)cc2c(OC)c1OC`, the inhibition was 0.36%.

Take `COC(=O)c1cnn(-c2ccc(C)c(C)c2)c1-n1cccc1`: the inhibition was 3%.

With `Cc1c(Cl)ccc2c1NC(=O)[C@]21N[C@@H](CCC(N)=O)[C@H]2C(=O)N(c3ccc(F)cc3)C(=O)[C@H]21`, the inhibition is -5.78%.

As to `Cc1c(Cl)ccc2c1NC(=O)C21NC(CCC(N)=O)[C@H]2C(=O)N(c3ccc(Cl)cc3)C(=O)[C@H]21` (some centres undefined), the inhibition was -9%.

In the case of `CC(=O)N(C)c1ccc(OCC(O)Cn2c(C)nc3ccccc32)cc1` (centres undefined), the inhibition is 0.96%.

As to `CCC(c1nnc(SCC(=O)Nc2cc(S(C)(=O)=O)ccc2Cl)n1Cc1ccccc1)N(C)C` (centres undefined), the inhibition is -14.3%.

Regarding `C=CCSc1n[nH]c(-c2ccc(OC)cc2)n1`, the inhibition is -6.49%.

For the molecule `C=CCSc1n[nH]c(-c2ccc(OCCC)cc2)n1`, the inhibition is 56.7%.

Regarding `Cc1ccc(NC(=O)c2ccc(OC(=O)COc3ccc(Cl)c(C)c3)cc2)cc1`, the inhibition was -2.96%.

As for `COc1ccc(Cc2[nH]n3c(=O)c(Cl)c(C)nc3c2-c2ccccc2)cc1`, the inhibition is 35.3%.

On to `O=C(Cn1nc(CNc2ccc(Br)cc2)[n+]2c1CCCCC2)c1ccc([N+](=O)[O-])cc1`, for which the inhibition was 64.9%.

As for `O=C(Cn1nc(CNc2ccc(Cl)cc2)[n+]2c1CCCCC2)c1ccccc1`, the inhibition was 0.81%.

With `CCCCN1C(=O)C(=O)N(c2ccccc2)C1=S`, the inhibition is 5.31%.

On to `COC(=O)CN(C(=S)Nc1ccc(F)cc1)C1CC(=O)N(c2ccccc2)C1=O` (centres undefined), for which the inhibition was 5.39%.

Turning to `O=C(O)/C(=C\c1ccc2ccccc2c1)c1cccc2ccccc12`, the inhibition was 2.24%.

In the case of `COc1ccc(/C=C2\Sc3ccc(C(=O)N4CCCC4)cc3N(C)C2=O)cc1OC`, the inhibition is 7.11%.

Regarding `CN1C(=O)/C(=C/c2ccccc2Cl)Sc2ccc(C(=O)N3CCCC3)cc21`, the inhibition is 69.8%.

With `Cn1ncc([N+](=O)[O-])c1C(=O)Nc1ccc(-c2nc3ccccc3o2)cc1`, the inhibition was 1.46%.

`COc1ccc(/C=C/C(=O)NCCOc2ccc(C)cc2)cc1`: the inhibition is -2.38%.

In the case of `NC(=O)CC(NC(=O)c1ccccc1)c1ccc(NC2CCCC2)c([N+](=O)[O-])c1` (centres undefined), the inhibition is 0.75%.

Consider `CN(C)CCCn1c2c(c(SCC(=O)Nc3cccc4ccccc34)nc1=O)CCC2`, for which the inhibition is 0.83%.

`Fc1cccc(CCN2CCNC[C@@H]2Cc2ccccc2)c1`: the inhibition is -4.28%.

On to `c1ccc(C[C@H]2CNCCN2CCc2cccc3ccccc23)cc1`, for which the inhibition was 53.6%.

With `CCOC(=O)N1CCC(NC(=O)C2CCN(S(=O)(=O)c3cnc[nH]3)CC2)CC1`, the inhibition is -6.34%.

In the case of `Cc1ccc(S(=O)(=O)N2CCN(C(=O)Cn3c(=O)oc4ccccc43)CC2)c(C)c1`, the inhibition was 3.86%.

`CC(C)N(C(=O)[C@H]1CC(CC(=O)NCc2ccco2)C(=O)N2CCc3c([nH]c4ccccc34)[C@]12C)C(C)C` (some centres undefined): the inhibition is 2.78%.

In the case of `O=S(=O)(c1ccc(F)cc1)n1ccc2cccnc21`, the inhibition is 4.44%.

In the case of `Cc1nc2ccc(-c3nc4ccccc4o3)cc2[nH]1`, the inhibition is 8.75%.

Take `Nc1ccc(-c2nc3ccccc3o2)cc1`: the inhibition is 49%.

On to `COc1ccc(/C=N/NC(=O)c2cc3c(ccc4ccccc43)o2)cc1OC`, for which the inhibition was 11.8%.

`Cc1ccc2nc(N3C(=O)C(O)=C(C(=O)c4ccco4)C3c3cccs3)sc2c1` (centres undefined): the inhibition was -7.92%.

Consider `Cc1ccc2nc(N3C(=O)C(O)=C(C(=O)c4cc5ccccc5o4)C3c3cccs3)sc2c1` (centres undefined), for which the inhibition was -1.99%.

In the case of `COc1ccc(CNC(=O)c2cccc(NC3=NC4CS(=O)(=O)CC4S3)c2)cc1` (centres undefined), the inhibition is -9.1%.

Consider `CC[n+]1ccccc1/C=C1\Sc2ccc(C)cc2N1C`, for which the inhibition was 6.67%.

Turning to `CCN1/C(=C/C=C/C=C/C=C/c2sc3ccccc3[n+]2CC)Sc2ccccc21`, the inhibition is 5.11%.

Consider `Cc1cc(C)n(-c2ccc(Cl)c(C(=O)OCC(=O)N3CCCCC3C)n2)n1` (centres undefined), for which the inhibition is -1.17%.

`C/C(=N\NC(=O)c1nnn(-c2nonc2N)c1CN(C)c1ccccc1)c1ccc(O)cc1`: the inhibition is -0.5%.

Take `C/C(=N\NC(=O)c1nnn(-c2nonc2N)c1CN(C)c1ccccc1)c1ccccc1O`: the inhibition was 12.9%.

On to `Cc1ccc(C)c(OC(=O)C2CSC3(C)CCC(=O)N23)c1C` (centres undefined), for which the inhibition was -8.22%.

For `Cc1ccc(NS(=O)(=O)c2ccc(Cl)c(C(=O)Nc3ccccc3-c3nc4ccccc4[nH]3)c2)cc1C`, the inhibition is 4.41%.

`CCC(NC(=O)c1ccccc1NC(=O)c1ccco1)C(=O)NNC(=O)c1ccc(OC)cc1` (centres undefined): the inhibition was -4.34%.

On to `O=C(Nc1cc(Cl)cc(Cl)c1)C1C2C=CC3(O2)C1C(=O)N(CCCN1CCOCC1)C3C(=O)NC1CCCCC1` (centres undefined), for which the inhibition was -1.97%.
